In PubChem BioAssay (NCI) one finds growth data, which are given here for eight molecules.

Common to all, as to assay: NCI-60 one-dose screen, 48 h (100 = growth as untreated, 0 = no growth, -100 = all killed)
One assay concerns HCT-15 colon. To be noted: 10 µM unless noted.
The test system of a further assay is HT29 colon. To be noted: 10 µM unless noted.
Another assay relates to SNB-75 CNS. To be noted: 10 µM unless noted.
In a further assay the test system is SNB-19 CNS. The conditions noted are these: 10 µM unless noted.
The subject of a further assay is U251 CNS. To be noted: 10 µM unless noted.
A further assay deals with PC-3 prostate. To be noted: 10 µM unless noted.
In a further assay the test system is SK-MEL-5 melanoma. The conditions noted are these: 10 µM unless noted.
Another assay has as its system UACC-62 melanoma. To be noted: 10 µM unless noted.
Another assay relates to LOX IMVI melanoma. The conditions noted are these: 10 µM unless noted.
Another assay relates to SK-MEL-28 melanoma. To be noted: 10 µM unless noted.
Another assay has as its system SK-MEL-2 melanoma. To be noted: 10 µM.
The next assay concerns EKVX NSCLC. The conditions noted are these: 10 µM unless noted.
A further assay concerns SN12C renal. To be noted: 10 µM unless noted.
The subject of a further assay is UO-31 renal. To be noted: 10 µM unless noted.
The subject of a further assay is TK-10 renal. To be noted: 10 µM unless noted.
In a further assay the test system is ACHN renal. To be noted: 10 µM unless noted.
A further assay has as its system A498 renal. To be noted: 10 µM unless noted.
In a further assay the test system is CCRF-CEM leukemia. The conditions noted are these: 10 µM unless noted.
A further assay relates to MOLT-4 leukemia. The conditions noted are these: 10 µM unless noted.
The subject of another assay is CAKI-1 renal. The conditions noted are these: 10 µM unless noted.

This is part of a sample that, as a whole, favours compounds with a hit. Of some 83,000 tested, about 20% had one in any assay.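 Single-dose data. Exposure time 48 hours. Values below 10 considered active.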 Values without a mark were called inactive. Calls of active or inactive are those of the source.

Take `CCOC(=O)Sc1ncnc2nc[nH]c12`: the growth with HCT-15 colon is 82.5%; in the assay with HT29 colon it was 59.6%; with SNB-75 CNS it was 62%; in the assay with SNB-19 CNS it was 91.1%; in the assay on U251 CNS, 91.7%; in the assay with PC-3 prostate it was 88%. The growth in the assay with SK-MEL-5 melanoma was 74.1%; with UACC-62 melanoma, 16%; in the assay with LOX IMVI melanoma it was 7.98% (active); in the assay on SK-MEL-28 melanoma, 100%; in the assay on SK-MEL-2 melanoma, 27.9%; in the assay with EKVX NSCLC it was 97.9%. Moreover, the growth with SN12C renal was 82.4%; with UO-31 renal, 41%; in the assay on TK-10 renal it was 23.2%; in the assay with ACHN renal, 70%; with A498 renal, 84%; in the assay on CCRF-CEM leukemia, 13.5%. Moreover, the growth with MOLT-4 leukemia is 4.03% (active).

In the case of `Cc1ccc(NC(=O)NC(=O)CSc2nc3ccccc3nc2C)cc1`, the growth was 89% in the assay with HCT-15 colon; 67.5% in the assay on HT29 colon; 70.8% with SNB-75 CNS; 80.8% in the assay on SNB-19 CNS; 84.2% with U251 CNS; 67% with PC-3 prostate. The growth is 38.7% with SK-MEL-5 melanoma; 52.5% in the assay with UACC-62 melanoma; 58.8% in the assay on LOX IMVI melanoma; 75.2% in the assay on SK-MEL-28 melanoma; 68.3% with SK-MEL-2 melanoma; 59.6% in the assay on EKVX NSCLC. Also, the growth with SN12C renal is 73.7%; in the assay with UO-31 renal, 64.5%; in the assay with TK-10 renal, 82.3%; in the assay with ACHN renal, 75.6%; in the assay on A498 renal, 69.2%; in the assay with CCRF-CEM leukemia it was 58.9%. Besides, the growth with MOLT-4 leukemia was 74.3%.

On to `Nc1nc(N)c2cc(CNc3ccc(C(=O)NC(CC(=O)O)C(=O)O)cc3)ccc2n1` (stereo not given), for which the growth is 36.9% in the assay on HCT-15 colon; 19.8% with HT29 colon; 52.8% with SNB-75 CNS; 43.4% in the assay on SNB-19 CNS; 38.1% in the assay with U251 CNS; 31.2% in the assay with PC-3 prostate. Besides, the growth with SK-MEL-5 melanoma is 21.8%; with UACC-62 melanoma, 3.72% (active); with LOX IMVI melanoma, 15.2%; in the assay with SK-MEL-28 melanoma, 54.3%; with SK-MEL-2 melanoma, 72.3%; with EKVX NSCLC it was 43.2%. Further, the growth was 15.5% with SN12C renal; 35.8% with UO-31 renal; 61.2% with TK-10 renal; 25.9% in the assay on ACHN renal; 19.1% with A498 renal; 23% with CCRF-CEM leukemia. The growth in the assay with MOLT-4 leukemia was 32.8%.

Regarding `Cc1cc(O)c2c(c1)C1OC(=O)CCCCCN1C1=C2C(=O)c2cccc(OC3CC(O)C(O)C(C)O3)c2C1=O` (stereo not given), the growth in the assay with HCT-15 colon was 46.1%; in the assay on HT29 colon, 93.7%; in the assay with SNB-75 CNS it was 117%; in the assay with SNB-19 CNS it was 97.1%; with U251 CNS it was 63.1%; with PC-3 prostate it was 87.2%. The growth in the assay with SK-MEL-5 melanoma is 86.9%; in the assay with UACC-62 melanoma, 89.5%; with LOX IMVI melanoma, 34.3%; in the assay with SK-MEL-28 melanoma, 75.8%; in the assay on SK-MEL-2 melanoma, 46.4%; with EKVX NSCLC, 97%. The growth in the assay with SN12C renal was 66.3%; in the assay on UO-31 renal it was 99.9%; in the assay on TK-10 renal, 142%; in the assay on ACHN renal, 69.1%; in the assay on CAKI-1 renal, 96.9%; in the assay with CCRF-CEM leukemia it was 57.8%. For the same molecule, the growth with MOLT-4 leukemia is 63.3%.

Take `Nc1c(C(=O)c2ccccc2)sc2nc(-c3cccs3)ccc12`: the growth in the assay with HCT-15 colon was 24.7%; in the assay with HT29 colon, 5.02% (active); in the assay on SNB-75 CNS it was 32.4%; with SNB-19 CNS it was 36.1%; with U251 CNS, 17.6%; with PC-3 prostate it was 23%. The growth in the assay on SK-MEL-5 melanoma was 17.5%; in the assay with UACC-62 melanoma, 11.8%; in the assay on LOX IMVI melanoma, 44.8%; in the assay with SK-MEL-28 melanoma, 72.6%; in the assay with SK-MEL-2 melanoma, 44.2%; with EKVX NSCLC, 60.8%. Moreover, the growth with SN12C renal was 44.9%; in the assay on UO-31 renal, 48.7%; with TK-10 renal, 56.7%; in the assay on ACHN renal it was 54.3%; in the assay on CAKI-1 renal, 38.5%; with CCRF-CEM leukemia, 19.1%. In addition, the growth with MOLT-4 leukemia is 28.1%.

For `CSc1nc2ncnc(SC)c2[nH]1`, the growth is 110% in the assay with HCT-15 colon; 89.6% in the assay on HT29 colon; 86.8% in the assay on SNB-75 CNS; 116% in the assay on SNB-19 CNS; 83.9% in the assay with U251 CNS; 91.6% in the assay with PC-3 prostate. In addition, the growth in the assay with SK-MEL-5 melanoma is 106%; in the assay on UACC-62 melanoma, 110%; with LOX IMVI melanoma, 99.3%; in the assay on SK-MEL-28 melanoma, 107%; with SK-MEL-2 melanoma, 99.4%; with EKVX NSCLC, 94%. The growth with SN12C renal was 100%; in the assay with UO-31 renal, 82%; in the assay on TK-10 renal it was 99.8%; with ACHN renal it was 103%; in the assay with CAKI-1 renal, 90.9%; in the assay on MOLT-4 leukemia, 98.9%.

For the molecule `CC1(C=O)NC(=O)NC1=O` (stereo not given), the growth with HCT-15 colon was 101%; in the assay on HT29 colon, 99.2%; in the assay on SNB-75 CNS it was 92.8%; in the assay with SNB-19 CNS it was 103%; in the assay on U251 CNS, 82%; in the assay on PC-3 prostate, 88%. For the same molecule, the growth in the assay with SK-MEL-5 melanoma is 102%; in the assay on UACC-62 melanoma, 99.2%; in the assay with LOX IMVI melanoma, 100%; in the assay on SK-MEL-28 melanoma it was 112%; in the assay with SK-MEL-2 melanoma it was 106%; with EKVX NSCLC, 99.6%. Besides, the growth is 97.8% in the assay with SN12C renal; 96% in the assay with UO-31 renal; 100% with TK-10 renal; 104% in the assay on ACHN renal; 98.6% with CAKI-1 renal; 89.9% with MOLT-4 leukemia.

For `Cc1sc2c(c1C)c(=O)nc1c(-c3nc(-c4ccccc4)cs3)n[nH]n12`, the growth was 82.4% in the assay with HCT-15 colon; 107% with HT29 colon; 101% with SNB-75 CNS; 102% with SNB-19 CNS; 94% in the assay on U251 CNS; 82.1% with PC-3 prostate. In addition, the growth in the assay on SK-MEL-5 melanoma is 102%; in the assay with UACC-62 melanoma, 91.8%; in the assay on LOX IMVI melanoma, 95.9%; in the assay on SK-MEL-28 melanoma it was 106%; in the assay on SK-MEL-2 melanoma, 99.9%; in the assay with EKVX NSCLC, 80.1%. Also, the growth in the assay on SN12C renal was 100%; in the assay on UO-31 renal, 76.2%; in the assay on TK-10 renal it was 145%; in the assay with ACHN renal, 97.1%; with A498 renal, 105%; in the assay with CCRF-CEM leukemia, 85.8%. The growth with MOLT-4 leukemia is 85.7%.
